High-throughput results as filed in PubChem BioAssay.
The sample as a whole holds a higher share of hits than the screen did.
PL biosyn Enam – animal cell phospholipid biosynthesis inhibition, Enamine screen. calls only at 10 µM. 20,000 compounds, 0.4% hits. ZR-82 CHO cells, pyrene fatty acid UV survival, CellTiter Blue; peroxisome-deficient CHO-K1 mutant line; plus DGAT-1, DGAT-2 and ACAT inhibitors. AID 1347385;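 active = cell survival signal 2 SD away from solvent-only control wells, confirmed on one or two retests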;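 note: 3 h compound exposure then viability read about one day after UV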
The depositor's hits bear a star; i = inactive; + = active, no number.

SMILES | PL biosyn Enam
O=C1NC2(Oc3ccccc3C3CC(c4ccccc4)=NN32)/C(=C/c2cccc(OCc3ccccc3)c2)S1 (stereo not drawn) | +
Cc1cc(C(C)(C)C)cc(C)c1CSc1nc(=S)c2ccccc2[nH]1 | i
CN=c1scc(-c2ccc(F)cc2)n1/N=C(\C)c1ccc(O)cc1O | i
Cc1ccc(C)c(N=Nc2c(C)[nH]c3ccccc23)c1 | +
O=C1Nc2ccc([N+](=O)[O-])cc2C12NNc1ccccc1O2 (stereo not drawn) | +
c1ccc(-c2nnc(-c3ccc4c(c3)OCO4)nc2-c2ccccc2)cc1 | i
C(=N\n1c(-c2ccccc2)csc1=NCCc1ccccc1)/c1c[nH]c2ccccc12 | +
Cn1c(-c2ccccc2)c(/C=N/Nc2nncc3ccccc23)c2ccccc21 | +
CSc1ccccc1N=C/C=C1/N(C)c2ccccc2C1(C)C | i
CN(CC(F)(F)C(F)F)S(=O)C12CC3CC(CC(C3)C1)C2 (stereo not drawn) | i
NC(N)=N/N=C/c1ccc(OCc2ccc(Cl)c(Cl)c2)cc1 | i
Cc1ccc(-c2csc(=NC(C)C)n2/N=C/c2ccc(Cl)cc2)cc1C | +
COC(=O)NNC(=O)CNC(=O)C12CC3CC(CC(C3)C1)C2 | i
Cc1ccc(-n2nc(C)c(N=Nc3ccccc3C)c2N)cc1 | i
Cc1cc([N+](=O)[O-])ccc1NP1(=O)/C(=C2/N(C)c3ccccc3C2(C)C)C=NN1c1ccccc1 (stereo not drawn) | i
Oc1ccc(N=Nc2ccc3c(c2)OCCO3)c2ncccc12 | i
Cc1[nH]c2ccccc2c1N=Nc1ccc(F)cc1 | +
CN(C)c1ccc(N=Cc2sc3ccccc3c2Cl)cc1 | i
CC1C/C(=N\NC(=S)NC2CCCCC2)CC(C)(C)C1 (stereo not drawn) | +
CN(C)c1ccc(N=Nc2nn[nH]n2)cc1 | i
O=C(Cc1cn2ccsc2n1)N/N=C1/CCSc2ccc(F)cc21 | i
CC1CCc2nc(NC(=O)CCN3C(=O)NC4(CCCC4)C3=O)sc2C1 (stereo not drawn) | i
CCOC(=O)C1C(c2ccc([N+](=O)[O-])o2)NC(=O)NC1(O)C(F)(F)F (stereo not drawn) | i
O=C1CCCC(O)=C1N=Nc1ccc2c(c1)OCO2 | i
O=S(=O)(NC(=S)NC1CCCCC1)c1cccs1 | i
SMILES | PL biosyn Enam
c1ccc2c(c1)CC/C(=N\Nc1nc3ccccc3s1)C2 | i
CN1/C(=C\C=Nc2ccc(I)cc2)C(C)(C)c2ccccc21 | i
O=[N+]([O-])c1ccc(-c2csc(=Nc3ccccc3)n2-c2ccccc2)cc1 | i
CCN(CC)P(/C=C1/N(C)c2ccccc2C1(C)C)(=Nc1ccc(C)cc1C)c1ccccc1 (stereo not drawn) | +
O=[N+]([O-])c1ccc(-c2nn3c(-c4ccccc4)nnc3s2)o1 | i
CN1\C(=C/C=N/N=c2/sc3ccccc3n2C)C(C)(C)c2ccccc21 | i
CCOC(=O)c1sc(N=Nc2[nH]c(C)c(C(=O)OCC)c2C)c(C(=O)OCC)c1C | +
CCC1(C)Oc2ccccc2C2CC(c3ccccc3)=NN21 (stereo not drawn) | i
Cc1nnc(SCC(=O)NC2CCCCC2C)n1C1CCCCC1 (stereo not drawn) | i
Brc1cc(Br)c2cccnc2c1OCc1nc2ccccc2s1 | i
c1cc2c(cc1-c1csc(N3CCOCC3)n1)OCCO2 | i
S=C(N/N=C/c1cccs1)NC1CCCCC1 | +
Fc1ccc(Cn2c(=S)[nH]c3ccccc32)cc1 | i
Cn1cccc1C=C(c1nc2ccccc2s1)c1nc2ccccc2s1 | +
O=C(NNc1ccnc2cc(Cl)ccc12)c1ccc(=O)[nH]n1 | i
COCCN=c1scc(-c2ccc(OC(F)F)cc2)n1/N=C(\C)c1ccc2c(c1)OCO2 | i
CCOC(=O)c1c(N)sc(C(N)=O)c1C | i
CC(C)NC(=S)NNc1c(Cl)cc(Cl)cc1Cl | i
O=S(=O)(Nc1nc2ccccc2nc1N1CCCC1)c1ccc2c(c1)OCCO2 | i
Ic1ccccc1-c1nc(-c2cccnc2)no1 | i
O=C1Nc2ccc(Br)cc2C12NNc1ccccc1O2 (stereo not drawn) | +
CCN1C(=Cc2cc(C)[n+](N3CCN(C)CC3)c(C)c2)Sc2ccccc21 | i
Cc1nc(SCC(=O)c2cc(C)n(C)c2C)n(CC(C)C)c1C | i
CN(CC(=O)Nc1ccnn1C1CCCCC1)S(=O)(=O)c1cccs1 | i
CCC(C)NC(=O)Cn1nc(C)c(S(=O)(=O)N(C)C)c1C (stereo not drawn) | i
SMILES | PL biosyn Enam
CN=c1scc(-c2ccc(Br)cc2)n1/N=C/c1ccccc1F | i
O=C1c2ccccc2SC1(c1nc2ccccc2s1)c1nc2ccccc2s1 | i
CCN1CCN(CCS(=O)(=O)OCC(F)(F)C(F)F)CC1 | i
Cc1nc(N)sc1N=Nc1cccc2ccccc12 | +
Brc1ccc2cc(Oc3ncnc4c3oc3ccccc34)ccc2c1 | i
CCOC(=O)c1c(C)[nH]c(C(=O)COc2ncnc3sc(C)c(C)c23)c1C | i
O=C1NC(c2ccccc2)=C(C(=O)C(F)(F)F)C(c2ccccc2I)N1 (stereo not drawn) | i
O=C(COC(=O)C1CCC1)NC(=O)NC1CCCCC1 | i
CN(Cc1nc2ccccc2s1)c1ncnc2sc3c(c12)CCCC3 | i
O=C(Cn1ncc(Cl)c(Cl)c1=O)c1cc(F)ccc1F | i
C(=C(c1nc2ccccc2s1)c1nc2ccccc2s1)c1cccs1 | i
Oc1ccc(/C=N/N=C/C2=C(N3CCOCC3)C(=C\c3ccccc3)/CC2)c(O)c1 | i
Oc1ccc2ccccc2c1N=Nc1ncn[nH]1 | i
O=S1(=O)Cc2c(nc3ccc(Cl)cc3c2-c2ccccc2Cl)-c2cc(F)ccc21 | i
COc1ccc(OCCSc2nnc(Nc3ccccc3OC)s2)cc1 | i
Nc1nc(=O)c2cccnc2s1 | i
COc1ccccc1N=Nc1c(O)ccc2ccccc12 | i
Cc1cc(=S)[nH]c2ccccc12 | i
CN=c1scc(-c2ccccc2)n1/N=C/c1c[nH]c2ccccc12 | i
O=[N+]([O-])c1cccc(NN=C2c3ccccc3-c3ccccc32)c1 | i
O=[N+]([O-])c1cccc(S(=O)(=O)N2CN(c3ccc4ccccc4c3)c3nc4ccccc4nc32)c1 | i
C/C(=N\n1c(-c2ccc(OC(F)F)cc2)csc1=NC(C)C)c1ccc(-n2ccnc2)cc1 | +
Cc1cccc(N=Nc2c(C)nn(-c3ccccc3)c2N)c1C | i
C=CCN=c1scc(-c2ccc(OC(F)F)cc2)n1/N=C(\C)c1ccc2c(c1)OCCO2 | i
Cc1cc(C)c2[nH]c(O)c(N=Nc3ccccn3)c2c1 | +
SMILES | PL biosyn Enam
O=c1[nH]c(CSc2cccc[n+]2[O-])nc2sc3c(c12)CCC3 | i
CN(C)c1ccc(N=Nc2ccc(S(=O)(=O)O)cc2)cc1 | i
Cc1nn(-c2ccccc2)c(N)c1N=Nc1ccc([N+](=O)[O-])c(C(F)(F)F)c1 | +
Clc1ccccc1NN=C1c2ccccc2-c2ccccc21 | i
Cc1nc(N)sc1C | i
COCCNC(=S)N1CCn2c1nc1ccccc12 | i
